11 compounds from PubChem BioAssay (NCATS) can be followed below.

Results filed as inconclusive are left out. Values without a mark were called inactive. Activity calls are given as the source filed them. Unless noted, calls come from the whole dose curve; as a rule, active = well fitted curve in the direction sought with a large enough effect; inconclusive = small, poorly fitted or top-dose-only effect, or another doubt; inactive = no such curve, though single readings can be large; an effect the other way counts as inactive or inconclusive.

The target of assay [1] is Aldehyde dehydrogenase, mitochondrial (Homo sapiens) (UniProt P05091). Briefly: qHTS for Inhibitors of the Aldehyde Dehydrogenase Family (ALDH2) Validation screens (AID 2061302; active = well fitted inhibition curve with a large enough effect; title and protocol of this record describe different tests;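 note: plate controls were DMSO vehicle for no effect and maximal DPI positive control response for full effect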). Conditions: ALDH inhibition qHTS; series mostly up to 42.6 µM.
For assay [2], the target named is Retinaldehyde dehydrogenase 3 (Homo sapiens) (UniProt P47895). Kind of assay: qHTS for Inhibitors of the Aldehyde Dehydrogenase Family (ALDH1A3) Validation screen (AID 2061312). Note: % is set by controls: 0 for no effect and ±100 for the full control effect; nearly all actives have a fitted effect of over 45% in size. The note with it: ALDH1A3 enzyme inhibition qHTS validation, fluorescence; series mostly up to 84.7 µM. For orientation: In qHTS, concentration-response curves come from the screen itself.

The nature of assay [3]: BET inhibitor-based combinations targeting novel dependencies in MECOM-rearranged (r) AML: SET-2 cell line (AID 2202231).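 Note: plate controls were DMSO treated cells for no effect and wells without cells for full effect; nearly all actives have a fitted effect of over 35% in size.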 Conditions: SET-2 AML cells viability, CellTiter-Glo luminescence, 48 h; viability: hits give low values, concentration not given here. In a few lines: (§1)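 Each compound was tested at eleven concentrations on cells seeded at 500/well. After two days' incubation, ATP-based luminescence reported viability; responses relative to DMSO and blank wells yielded AUC and cell-line-centred Z-AUC.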

Assay [4] in a line: BET inhibitor-based combinations targeting novel dependencies in MECOM-rearranged (r) AML: MV-4-11 cell line (AID 2202233). Note: nearly all actives have a fitted effect of over 45% in size. Note: potency is the fitted concentration of half-maximal effect. Conditions: MV-4-11 AML viability, CellTiter-Glo luminescence, 48 h; series mostly up to 46 µM. In a few lines:
(§2)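 First, 500 cells per well were seeded; next, drugs were pinned as 11-point doses; then plates sat 48 hr in the incubator; finally CellTiter-Glo was added and luminescence read, with AUC and Z-AUC computed.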

The nature of assay [5]: BET inhibitor-based combinations targeting novel dependencies in MECOM-rearranged (r) AML: HNT-34 cell line (AID 2202234). Note: nearly all actives have a fitted effect of over 35% in size. Note: potency is the fitted concentration of half-maximal effect. Conditions: HNT-34 AML viability, CellTiter-Glo luminescence, 48 h; series mostly up to 46 µM. In a few lines:
as §2
(In general: Cellular ATP, detected with luciferase, serves as a proxy for viable cell number.)

A short description of assay [6]: BET inhibitor-based combinations targeting novel dependencies in MECOM-rearranged (r) AML: UCSD-AML1 cell line (AID 2202235). Note: nearly all actives have a fitted effect of over 40% in size. Note: potency is the fitted concentration of half-maximal effect. The note with it: UCSD-AML1 AML cells viability, CellTiter-Glo, 48 h; series mostly up to 46 µM. In a few lines: as §2
Assay [7] is described as follows: BET inhibitor-based combinations targeting novel dependencies in MECOM-rearranged (r) AML: AML-191 cell line (AID 2202236; note: nearly all actives have a fitted effect of over 35% in size; note: potency is the fitted concentration of half-maximal effect). The note with it: AML-191 viability, CellTiter-Glo luminescence, 48 h; series mostly up to 46 µM. In a few lines:
as §1

The nature of assay [8]: BET inhibitor-based combinations targeting novel dependencies in MECOM-rearranged (r) AML: AML-194 cell line (AID 2202237;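 note: plate controls were vehicle wells for no effect and wells without cells for full effect; nearly all actives have a fitted effect of over 40% in size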). The note with it: AML-194 (MECOM-r AML) viability, CellTiter-Glo, 48 h; series mostly up to 46 µM. In a few lines: as §1
The nature of assay [9]: BET inhibitor-based combinations targeting novel dependencies in MECOM-rearranged (r) AML: OCI-AML3 cell line (AID 2202232).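 Note: plate controls were DMSO vehicle wells for no effect and wells without cells for full effect; nearly all actives have a fitted effect of over 35% in size.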 Conditions: CellTiter-Glo luminescence, 48 h; Potency: OCI-AML3 viability; series mostly up to 46 µM. In a few lines:
as §1

Assay [10] concerns the target Aldehyde dehydrogenase, mitochondrial (Homo sapiens) (UniProt P05091). Kind of assay: qHTS for Inhibitors of the Aldehyde Dehydrogenase Family (ALDH2) Confirmatory screens (AID 2061303; active = well fitted inhibition curve with a large enough effect; title and protocol of this record describe different tests; note: % is set by controls: 0 for no effect and ±100 for the full control effect; nearly all actives have a fitted effect of over 45% in size). Conditions: ALDH inhibition qHTS; series mostly up to 45.4 µM.

As for `O=c1c(-c2ccc(O)cc2)coc2cc(O)ccc12`, the Potency entry in assay [1], in assay [2], in [6], in [7] and in assay [8] was “inactive” throughout. In addition, the viability (as a rule, a read-out of living cells in per cent, often relative to untreated cells) in assay [3] is 112%. Further, the values for the Potency in assay [4] and in [5] were 23.5 µM (active) and 16.6 µM (active), respectively.

As for `CC(=O)[C@H]1CC[C@H]2[C@@H]3CCC4=CC(=O)CC[C@]4(C)[C@H]3CC[C@]12C`, the Potency entry in [1] and in assay [2] was “inactive” each time.

Turning to `Cc1nc2c([nH]1)c(=O)n(C)c(=O)n2Cc1ccco1`, the Potency entry in assay [1] and in [2] was “inactive” throughout.

As for `CCC1(C)CC(=O)NC1=O` (stereo not drawn), the Potency entry in assay [1], in [2], in assay [9], in assay [4], in assay [5] and in [6] was “inactive” throughout. In addition, the viability in assay [3] was 115%.

With `CCN(CC)CC#CCOC(=O)C(O)(c1ccccc1)C1CCCCC1` (stereo not drawn), the Potency entry in [1] and in [2] was “inactive” in each case.

Turning to `Cn1c(=O)c2[nH]cnc2n(C)c1=O`, the Potency entry in assay [1], in [2], in assay [9], in [4], in assay [5] and in assay [6] was “inactive” throughout. For the same compound, the Potency entry in [7] and in [8] was “inactive” throughout. For the same compound, in assay [3], the viability is 117%.

Regarding `Cn1cnc2c1c(=O)[nH]c(=O)n2C`, the Potency result in [1], in [2], in [9], in assay [4], in assay [5] and in [6] was “inactive” throughout. The Potency result in [7] and in assay [8] was “inactive” throughout. Moreover, the viability in assay [3] is 114%.

Take `N[C@@H](Cc1ccc(O)c(O)c1)C(=O)O`: the Potency entry in [9], in [4], in assay [5] and in [8] was “inactive” in each case.

As to `COc1cc2c(c(OC)c1OC)-c1ccc(OC)c(=O)cc1[C@@H](NC(C)=O)CC2`, the values for the Potency in assay [4], in assay [6] and in assay [7] were 0.0372 µM (active), 41.7 nM (active) and 33.2 nM (active), respectively.

Turning to `O=c1c(-c2ccc(O)cc2)coc2cc(O[C@@H]3O[C@H](CO)[C@@H](O)[C@H](O)[C@H]3O)ccc12`, the Potency entry in assay [5] is “inactive”.

`COc1ccc(-c2ccc(C(=O)NCc3cccc(C(F)(F)F)c3)cc2)nn1`: the Potency result in assay [10] is “inactive”.
